According to PubChem BioAssay:
A number with no mark means an inactive call. For some assays here: Results with a measured potency or affinity are listed apart. Activity calls are given as the source filed them. Unless noted, how the calls were made is not given here.

Columns and labels:
[1] = antimalarial activity against Dd2 strain (AID 2302;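 active means growth inhibition above 50% at the single 2 µM test dose, taken to imply half-maximal potency below 2 µM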;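 further: 0% = DMSO untreated growth and 100% = chloroquine plus artemisinin killed control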); conditions: P. falciparum Dd2 in RBCs, LDH growth readout, 72 h; at 2 µM; hits give high values
[2] = HepG2 cytotoxicity, primary screen, cytotoxicity control for P. falciparum antimalarial project, cell-based, ATP luminescence (AID 2303;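 active means inhibition above 50%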;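 further: 0% = DMSO wells and 100% = digitonin-killed cells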); conditions: HepG2 viability, 24-48 h, at 10 µM, hits give high values
[3] = target: L-lactate dehydrogenase (Plasmodium falciparum (isolate CDC / Honduras)) (UniProt Q27743); assay: PfLDH activity inhibition – cell lysate, 3D7 strain, counter-screen for P. falciparum growth inhibition project (AID 2304);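 further: 0% = vehicle and 100% = reference inhibitor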; conditions: P. falciparum 3D7 crude extract, LDH APAD/NBT absorbance; at 2 µM; hits give high values
Sequence of L-lactate dehydrogenase (Plasmodium falciparum (isolate CDC / Honduras)) (Q27743 whole entry, looked up): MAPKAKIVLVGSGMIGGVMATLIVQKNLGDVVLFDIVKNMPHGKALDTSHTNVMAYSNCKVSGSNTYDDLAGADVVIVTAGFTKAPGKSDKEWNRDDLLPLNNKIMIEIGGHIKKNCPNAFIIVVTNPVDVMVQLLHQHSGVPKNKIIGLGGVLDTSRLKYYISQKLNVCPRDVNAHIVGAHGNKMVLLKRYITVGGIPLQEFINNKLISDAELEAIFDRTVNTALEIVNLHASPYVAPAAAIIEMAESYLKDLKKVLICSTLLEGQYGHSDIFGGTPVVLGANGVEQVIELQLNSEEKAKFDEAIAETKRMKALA

[4] = inhibition of 3D7 malaria parasite growth – strain 3D7 (AID 2306);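 further: 0% = DMSO wells and 100% = chloroquine plus artemisinin control wells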; conditions: P. falciparum 3D7 erythrocytic growth, LDH absorbance, 72 h; at 2 µM; hits give high values
[5] = target: Calcium-dependent protein kinase 1 (Plasmodium falciparum (isolate 3D7)) (UniProt P62344); assay: PfCDPK1 kinase inhibitors, biochemical, TCAMS library (AID 1159585; cut-off not given, nearly all actives have IC50 up to about 0.98 µM;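 further: inhibitors leave more ATP so luminescence rises with inhibition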); conditions: recombinant PfCDPK1, Kinase-Glo ATP depletion luminescence
Sequence of Calcium-dependent protein kinase 1 (Plasmodium falciparum (isolate 3D7)) (P62344 whole entry, looked up): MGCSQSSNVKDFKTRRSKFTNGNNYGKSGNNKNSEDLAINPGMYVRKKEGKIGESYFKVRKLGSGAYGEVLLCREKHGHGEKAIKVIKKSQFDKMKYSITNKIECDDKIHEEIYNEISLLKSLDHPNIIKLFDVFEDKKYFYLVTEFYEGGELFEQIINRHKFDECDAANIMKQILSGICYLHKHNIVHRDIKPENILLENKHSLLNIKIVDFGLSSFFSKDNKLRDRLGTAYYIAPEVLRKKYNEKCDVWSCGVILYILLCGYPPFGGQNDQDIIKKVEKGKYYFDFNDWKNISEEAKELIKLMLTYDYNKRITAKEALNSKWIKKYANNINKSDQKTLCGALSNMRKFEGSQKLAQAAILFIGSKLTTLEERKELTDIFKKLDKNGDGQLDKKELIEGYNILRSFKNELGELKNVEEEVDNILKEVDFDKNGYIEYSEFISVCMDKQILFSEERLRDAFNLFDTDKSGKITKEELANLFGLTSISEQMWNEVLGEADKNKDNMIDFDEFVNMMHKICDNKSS

[6] = target: Plasmodium falciparum protein kinase 6 (PK6, PF3D7_1337100) (UniProt Q8IDW1); assay: PfPK6 kinase inhibitors, biochemical, TCAMS library (AID 1159586); conditions: recombinant PfPK6, Kinase-Glo ATP depletion luminescence
Sequence of Plasmodium falciparum protein kinase 6 (PK6, PF3D7_1337100) (Q8IDW1 1-305): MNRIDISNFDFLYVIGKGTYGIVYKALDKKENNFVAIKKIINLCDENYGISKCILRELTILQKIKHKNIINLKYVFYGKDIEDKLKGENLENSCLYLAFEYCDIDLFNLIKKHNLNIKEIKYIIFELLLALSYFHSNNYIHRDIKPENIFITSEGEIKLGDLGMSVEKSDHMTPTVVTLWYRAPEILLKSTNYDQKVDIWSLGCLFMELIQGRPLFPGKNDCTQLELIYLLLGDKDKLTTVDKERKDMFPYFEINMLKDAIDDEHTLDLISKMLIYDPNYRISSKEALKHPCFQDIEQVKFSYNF

[7] = target: Protein kinase 7 (PK7), Plasmodium falciparum 3D7 (PF3D7_0213400) (UniProt Q7YTF7); assay: inhibition of Plasmodium PK7 catalytic activity – biochemical, TCAMS antimalarial set, Kinase-Glo luminescence (AID 1159587); conditions: recombinant PfPK7, Kinase-Glo ATP depletion luminescence
Sequence of Protein kinase 7 (PK7), Plasmodium falciparum 3D7 (PF3D7_0213400) (Q7YTF7 1-343): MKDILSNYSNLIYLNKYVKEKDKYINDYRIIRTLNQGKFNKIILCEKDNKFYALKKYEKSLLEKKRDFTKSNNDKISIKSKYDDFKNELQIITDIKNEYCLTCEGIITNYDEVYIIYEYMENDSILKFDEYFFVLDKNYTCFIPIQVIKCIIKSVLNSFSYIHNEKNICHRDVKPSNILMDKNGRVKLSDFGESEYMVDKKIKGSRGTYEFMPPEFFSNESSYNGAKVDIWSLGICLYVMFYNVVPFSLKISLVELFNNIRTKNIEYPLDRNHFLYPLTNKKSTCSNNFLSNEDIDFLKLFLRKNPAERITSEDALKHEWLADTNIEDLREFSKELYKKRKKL

[8] = target: Calcium-dependent protein kinase 4 (Plasmodium falciparum (isolate 3D7)) (UniProt Q8IBS5); assay: PfCDPK4 kinase inhibitors, biochemical, TCAMS library (AID 1159588; cut-off not given, nearly all actives have IC50 up to about 0.91 µM); conditions: recombinant PfCDPK4, Kinase-Glo ATP depletion luminescence
Sequence of Calcium-dependent protein kinase 4 (Plasmodium falciparum (isolate 3D7)) (Q8IBS5 whole entry, looked up): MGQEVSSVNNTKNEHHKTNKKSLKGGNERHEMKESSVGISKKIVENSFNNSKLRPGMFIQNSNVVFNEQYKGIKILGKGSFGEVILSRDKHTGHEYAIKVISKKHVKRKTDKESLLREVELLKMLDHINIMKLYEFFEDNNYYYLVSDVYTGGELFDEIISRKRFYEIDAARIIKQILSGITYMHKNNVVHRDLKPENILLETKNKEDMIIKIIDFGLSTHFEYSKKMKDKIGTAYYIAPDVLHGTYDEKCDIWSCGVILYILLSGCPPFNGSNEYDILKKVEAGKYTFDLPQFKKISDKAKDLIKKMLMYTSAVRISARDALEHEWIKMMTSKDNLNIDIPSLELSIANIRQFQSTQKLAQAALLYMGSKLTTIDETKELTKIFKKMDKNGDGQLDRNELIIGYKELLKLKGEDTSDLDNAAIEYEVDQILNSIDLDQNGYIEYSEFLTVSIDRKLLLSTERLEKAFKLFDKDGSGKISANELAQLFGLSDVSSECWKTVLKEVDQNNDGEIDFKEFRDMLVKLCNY

| Structure (SMILES) | growth inhibition [1] | inhibition [2] | inhibition [3] [%] | growth inhibition [4] | outcome [5] | outcome [6] | outcome [7] | outcome [8] |
| --- | --- | --- | --- | --- | --- | --- | --- | --- |
| COCCn1c(-c2cccc(Cl)c2)nn(-c2ccc([N+](=O)[O-])cc2Cl)c1=S | 99% (active) | 2% | -2 | 100% (active) | inactive | inactive | inactive | inactive |
| COc1ccc(CN2CCCC(Nc3ccc(F)c(F)c3)C2)c(O)c1 (stereo not given) | 83% (active) | 14% | 3 | 95% (active) | inactive | inactive | inactive | inactive |
| COc1ccc(NC(=O)c2c(NC(=O)c3cccs3)sc3c2CCCC3)cc1 | 4% | 4% | 1 | 97% (active) | inactive | inactive | inactive | inactive |
| N=C(N)c1ccc(OCc2cccc(COc3ccc(C(=N)N)cc3I)c2)c(I)c1 | 100% (active) | 7% | 2 | 102% (active) | inactive | inactive | inactive | inactive |
| COc1cc2c(cc1S(=O)(=O)c1ccc(OCc3ccc(Cl)cc3)cc1)CCN(Cc1ccc(NC(C)=O)s1)CC2 | -3% | 3% | -2 | 89% (active) | inactive | inactive | inactive | inactive |
| O=C(CN1CCC(NCc2cnc(-c3ccc(Cl)cc3)[nH]2)CC1)N1CCc2ccccc21 | 5% | 11% | -8 | 100% (active) | inactive | inactive | inactive | inactive |
| COc1ccc(Nc2cc(C)c3cc(NC(=O)c4ccncc4)ccc3n2)cc1 | 26% | 0% | 2 | 98% (active) | inactive | inactive | inactive | inactive |
| O=C1OC(c2cc3ccccc3n2S(=O)(=O)c2ccccc2)(c2cc3ccccc3n2S(=O)(=O)c2ccccc2)c2ccccc21 | 78% (active) | 1% | -1 | 95% (active) | inactive | inactive | inactive | inactive |
| CCNc1cc(C)nc(Nc2ccc(NC(=O)C3CCCC3)cc2)n1 | 69% (active) | 13% | 0 | 99% (active) | inactive | inactive | inactive | inactive |
| c1cc(CNCCc2ccncc2)cc(-c2cccc(-c3nc4ccccc4[nH]3)c2)c1 | 88% (active) | 21% | 1 | 100% (active) | inactive | inactive | inactive | inactive |
| FC(F)(F)c1ccc(CNC2CCN(CC3CCCCC3)CC2)cc1 | 5% | 4% | -4 | 87% (active) | inactive | inactive | inactive | inactive |
| COc1cc2[nH]c(-c3ccc(O)cc3)c(C)c(=O)c2c(OC)c1OC | 94% (active) | 1% | 0 | 100% (active) | inactive | inactive | inactive | inactive |
| CC(C)(C)C1CC(=O)C[C@@H]2C(=O)N(C3CCCCC3)C(=O)[C@H]12 (stereo not given in full) | 27% | -2% | -2 | 97% (active) | inactive | inactive | inactive | inactive |
| Cc1cccc2[nH]c(-c3ccc(-c4cccc(CNCCc5ccncc5)c4)s3)nc12 | 89% (active) | 11% | 2 | 100% (active) | inactive | inactive | inactive | inactive |
| Cc1ccccc1C1CCN(C2CCC(NC(=O)c3cc4cc(Cl)ccc4o3)CC2)CC1 (stereo not given) | 30% | 22% | -2 | 89% (active) | inactive | inactive | inactive | inactive |
| O=S(=O)(/C=C/c1ccccc1)N(Cc1ccc(-c2ccc(CNCCc3ccccc3)cc2)cc1)CC1CCCCN1 (stereo not given) | 96% (active) | 99% (active) | -2 | 100% (active) | inactive | inactive | inactive | inactive |
| COc1ccc2nccc([C@@H](O)CN3CCC(NC(=O)c4ccc(Oc5ccccc5)cc4)CC3)c2c1 | 13% | 39% | 2 | 82% (active) | inactive | inactive | inactive | inactive |
| CCN(CC)C(=NCCCCCCN=C(/N=C(\N)Nc1ccc(Cl)c(Cl)c1)N(CC)CC)/N=C(\N)Nc1ccc(Cl)c(Cl)c1 | 90% (active) | 1% | -3 | 94% (active) | inactive | inactive | inactive | inactive |
| O=C(NCCCCN1CCC(c2c[nH]c3ccc(-c4ccccc4)cc23)CC1)c1ccc(-c2ccccc2)cc1 | 40% | 48% | 3 | 97% (active) | inactive | inactive | inactive | inactive |
| CCOc1ncccc1CN1CCC(N2CCc3cc(NC(=O)c4ccco4)ccc32)C1 (stereo not given) | 94% (active) | 3% | 1 | 90% (active) | inactive | inactive | inactive | inactive |

| Structure (SMILES) | growth inhibition [1] | inhibition [2] | inhibition [3] [%] | growth inhibition [4] | outcome [5] | outcome [6] | outcome [7] | outcome [8] |
| --- | --- | --- | --- | --- | --- | --- | --- | --- |
| CCOc1cc(CC)ccc1C1CCN(CCN2CCC(NC(=O)c3ccc(-c4ccc(C#N)cc4)cc3)CC2)CC1 | 71% (active) | 32% | 6 | 100% (active) | inactive | inactive | inactive | inactive |
| O=C(CSc1nn(-c2ccccc2)c(=S)s1)c1c[nH]c2ccccc12 | 68% (active) | -7% | -1 | 93% (active) | inactive | inactive | inactive | inactive |
| COc1ccc2ncc(Cl)c(CCN3CCC(NCc4ccc5c(n4)NC(=O)CS5)CC3)c2c1 | 34% | 26% | -2 | 100% (active) | inactive | inactive | inactive | inactive |
| O=C(Cn1cc(C(F)(F)F)cc(Cl)c1=O)N1CCN(S(=O)(=O)c2ccc(Cl)cc2)CC1 | 69% (active) | 14% | 0 | 99% (active) | inactive | inactive | inactive | inactive |
| COc1cc(C(=O)N2CCOC(CCN3CC[C@@H]4c5ccccc5C[C@@H]43)(c3ccc(Cl)c(Cl)c3)C2)cc(OC)c1OC (stereo not given in full) | 82% (active) | 32% | 1 | 88% (active) | inactive | inactive | inactive | inactive |
| Oc1ccc(CCNCCCCCCNCCc2ccc(-c3ccccc3)cc2)cc1O | 8% | 72% (active) | 1 | 101% (active) | inactive | inactive | inactive | inactive |
| CC(C)CCN=C(N)c1ccc(OCCCCCOc2ccc(C(N)=NCCC(C)C)cc2)cc1 | 94% (active) | 5% | 5 | 98% (active) | inactive | inactive | inactive | inactive |
| Cc1ccc(C)c2c1[nH]c1ccc(C3=NCCN3)cc12 | -6% | 29% | -3 | 100% (active) | inactive | inactive | inactive | inactive |
| COc1ccc(CNCCCCCNCc2ccc(Cl)c(Cl)c2)cc1Cl | 43% | 42% | 0 | 98% (active) | inactive | inactive | inactive | inactive |
| CC1CCCCN1CCCNc1nc(NCc2ccccc2)c2ccccc2n1 (stereo not given) | 14% | 24% | 0 | 95% (active) | inactive | inactive | inactive | inactive |
| CCS(=O)(=O)c1ccc(-c2cnc3[nH]cc(-c4ccc(N)cc4)c3c2)cc1 | 99% (active) | 24% | -5 | 92% (active) | inactive | inactive | inactive | inactive |
| C[C@H](NC(=O)c1cc(-c2ccc(C(C)(C)C)cc2)no1)C(=O)O (tested in a mixture with another compound) | 97% (active) | 31% | -4 | 91% (active) | inactive | inactive | inactive | inactive |
| CCOc1ccc(-c2nonc2NC(=O)c2cccc(Cl)c2)cc1OCC | 99% (active) | -5% | -8 | 100% (active) | inactive | inactive | inactive | inactive |
| O=S(=O)(NCCN1CCCC1)c1ccc(-c2ccc(CNCc3ccsc3)cc2)s1 | 40% | 31% | 7 | 99% (active) | inactive | inactive | inactive | inactive |
| Cc1c(CNCCCNc2nc3ccncc3[nH]2)sc(Br)c1Br | 1% | -10% | 3 | 87% (active) | inactive | inactive | inactive | inactive |
| CS(=O)(=O)NCCCNCc1ccc(-c2ccc(-c3nc4ccc(C(F)(F)F)cc4[nH]3)cc2)cc1 | 83% (active) | 25% | 1 | 100% (active) | inactive | inactive | inactive | inactive |
| Cc1ccc(C(=O)Nc2ccc(C)c(OC3CCN(Cc4ccco4)C3)c2)cc1 (stereo not given) | 49% | 10% | 3 | 90% (active) | inactive | inactive | inactive | inactive |
| Cc1c(Cc2ccc(F)cc2)c(Cl)nc2nc(N)nc(N)c12 | 1% | 66% (active) | -2 | 92% (active) | inactive | inactive | inactive | inactive |
| COc1ccc(-c2ccc(CNCc3ccsc3)cc2)cc1S(=O)(=O)NCCN1CCCC1 | 30% | 22% | 3 | 94% (active) | inactive | inactive | inactive | inactive |
| Cc1ccc2nc3sc(C(=O)NCCCN4CCC(N5CCCCC5)CC4)cc3cc2c1 | 71% (active) | 11% | -5 | 103% (active) | inactive | inactive | inactive | inactive |
